Screening data as filed in PubChem.
This excerpt belongs to a sample that is enriched for hits.
TbPYK inhibitor = T. brucei pyruvate kinase inhibition; TbPYK enzyme, Kinase-Glo Plus ATP luminescence, 45 min; Potency, µM (top dose mostly 76.8 µM), for the others: at the top dose activity, negative = inhibition, most hits filed as inhibitors; Q57TT1; AID 624173; hit rate 0.12% among 410,000; note: potency is the fitted concentration of half-maximal effect; % is set by controls: 0 for no effect and ±100 for the full control effect; nearly all actives have a fitted effect of over 50% in size
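T. brucei PYK with substrate was exposed to pin-transferred compounds across a concentration series, then started with 130 uM ADP (final). After 45 min at room temperature, Kinase-Glo Plus luminescence was read, normalized and curve-fitted.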
LmPK inhibitor = blocks Leishmania mexicana pyruvate kinase activity; Q27686; purified LmPK, Kinase-Glo ATP luminescence, 1 h; Potency, µM (doses to about 57.5 µM), for the others: at the highest dose activity change, negative = inhibition, actives largely listed as inhibitors; hit rate 0.37% among 290,000; note: potency is the fitted concentration of half-maximal effect; % is set by controls: 0 for no effect and ±100 for the full control effect
Target sequence (Q27686 whole entry, looked up): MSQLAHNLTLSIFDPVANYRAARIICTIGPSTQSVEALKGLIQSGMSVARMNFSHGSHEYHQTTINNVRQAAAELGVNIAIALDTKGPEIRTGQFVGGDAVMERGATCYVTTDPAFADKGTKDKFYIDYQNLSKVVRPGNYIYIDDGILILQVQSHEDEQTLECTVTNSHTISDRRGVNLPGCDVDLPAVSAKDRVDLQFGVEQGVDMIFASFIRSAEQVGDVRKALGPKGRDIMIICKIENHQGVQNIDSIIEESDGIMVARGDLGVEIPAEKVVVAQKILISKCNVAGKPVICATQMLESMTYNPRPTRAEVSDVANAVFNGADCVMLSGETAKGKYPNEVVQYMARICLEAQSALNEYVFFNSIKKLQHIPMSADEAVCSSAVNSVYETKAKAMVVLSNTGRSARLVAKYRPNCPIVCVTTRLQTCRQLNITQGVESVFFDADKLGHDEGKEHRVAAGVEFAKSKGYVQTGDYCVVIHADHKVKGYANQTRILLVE
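In 50 mM imidazole pH 7.2 with 7 mM MgCl2, LmPK (0.1 nM) turned over PEP (0.5 mM) and ADP (0.1 mM) for 1 h at room temperature. Luciferase read-out of ATP.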
SARS PLpro yeast = blocks SARS-CoV papain-like protease in a yeast assay; S. cerevisiae expressing SARS-CoV PLpro, growth rescue; Potency, µM (highest dose often 32.9 µM), for the others: at the highest dose activity, positive = growth rescue, usual class: activators; hit rate 0.19% among 330,000; calls by dose curve; note: potency is the fitted concentration of half-maximal effect; 0% is about no effect; nearly all actives have a fitted effect of over 55% in size
Shiga toxin inh = Shiga toxin inhibition | Vero cells, Shiga toxin protein synthesis inhibition reporter | inhibition, % at 38.7 µM | hit rate 9.2% among 290,000; in the data active = inhibition mostly above about 28%, no sharp cut-off; inactive = mostly below about 43%; note: 0% is about no effect
Cycloheximide cs = counter-screen hit for Shiga toxin inhibitors, cycloheximide; cell reporter, cycloheximide protein synthesis inhibition counterscreen; max response, %; hit rate 12% among 300,000; AID 2314; in the data active = max response mostly above about 13%, no sharp cut-off; inactive = mostly below about 14%; note: read at 38.3 µM for the half of the compounds with a filed dose; 0% is about no effect
NS1 function inh = blocks influenza NS1 protein function. Potency, µM (highest dose often 46.1 µM), without a hit: top-dose activity, positive = more growth. hit rate 0.4% among 270,000. AID 2326; calls by dose curve; note: potency is the fitted concentration of half-maximal effect; actives are rising curves; nearly all actives have a fitted effect of over 50% in size
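A cell-based growth assay was used: compounds that relieve NS1-induced slow growth of budding yeast raise OD600. Assay medium was yeast nitrogen base with ammonium sulphate and -URA supplement, pH 6.0, with 2% galactose.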
Numbers without * were called inactive; ? = inconclusive; / = no result given. Unless noted, calls come from the whole dose curve; as a rule, active = well fitted curve in the direction sought with a large enough effect; inconclusive = small, poorly fitted or top-dose-only effect, or another doubt; inactive = no such curve, though single readings can be large; an effect the other way counts as inactive or inconclusive.

SMILES	TbPYK inhibitor	LmPK inhibitor	SARS PLpro yeast	Shiga toxin inh	Cycloheximide cs	NS1 function inh
CCc1c(C)[nH]c(C(=O)OCc2ccccc2)c1C	0%	1%	-2%	81*	28*	-2%
CCn1nnc(NC(=O)C(c2ccccc2)c2ccccc2)n1	0%	-4%	-1%	16	10	-1%
COc1ccc(C(=O)NC(=S)Nc2cccnc2)cc1Cl	-6%	-3%	-18%	-3	-3	-1%
COc1cccc(C2=NOC(C(=O)Nc3cc(C)on3)C2)c1OC (stereo not drawn)	20%	-3%	0%	53	14*	0%
O=C(Nc1nnc(Cc2ccccc2)s1)c1cccs1	-4%	2%	-6%	41	25*	-12%
O=C(Nc1nnc(CCN2CCCCC2)s1)c1ccc(Br)cc1	-3%	2%	2%	11	7	/
O=C(NCC1CCCN(C(=O)c2cccc(C(F)(F)F)c2)C1)c1ccc(F)cc1 (stereo not drawn)	2%	-3%	-6%	11	16*	13%
Cc1ccc(NC(=O)C(=O)NNC(=O)c2cccs2)cc1	1%	-5%	-2%	38	29*	/
Cc1ccc(NC(=O)CSc2nc3c(sc4ccccc43)c(=O)n2CCCC(=O)NC2CCCC2)cc1C	4%	/	/	/	/	/
COc1cc(C2=CN(Cc3ccccc3)CCC2=O)cc(OC)c1OC	-3%	/	0%	/	/	/
O=C(Nc1ccc(Br)cc1)c1ccc2c(c1)OCO2	-3%	-1%	1%	162*	38*	-9%
CCN(CC)c1ccc(S(=O)(=O)N2CCOCC2)cc1NC(=O)CSc1nnc(N)s1	-1%	/	-3%	/	/	/
Cc1ccc(NC(=O)CN2CCCCCC2)c(Br)c1	8%	-1%	2%	81*	36*	?
COc1cc(Cl)c(NS(=O)(=O)c2ccc3c(c2)CC(C)N3C(=O)C2CCC2)c(OC)c1 (stereo not drawn)	3%	/	/	/	/	/
N=C1/C(=C/c2ccc(OCc3ccccc3F)cc2)C(=O)N=C2SC(CC(=O)N3CCOCC3)=NN12	4%	0%	-9%	85*	23*	-49%
CCCCC(=O)Nc1cc(C(=O)NCCc2ccccc2)ccc1Cl	2%	-4%	-2%	17	18*	-9%
COc1cc2c(cc1NC(=O)COC(=O)c1ccc(C(C)(C)C)cc1)oc1ccccc12	5%	1%	-11%	12	0	4%
COc1ccc(-c2ccc(-c3nnc(-c4ccncc4)o3)cc2)cc1	/	1%	-1%	-5	-3	-60%
O=C(CSCC(=O)N1CCN(c2ccccc2)CC1)Nc1nc(-c2ccc(Cl)s2)cs1	-1%	5%	6%	9	6	11%
CC1=CC23C(=O)C(C=C(CO)[C@@H](O)[C@]2(O)[C@H]1O)[C@H]1[C@@H](C[C@H]3C)C1(C)C (stereo partly drawn)	/	/	/	-3	-2	/
O=[N+]([O-])c1ccc(NN=Cc2cccc([N+](=O)[O-])c2)cc1	2%	/	/	/	/	/
COc1ccc(NC(=O)[C@@H]2CCCN2C(=O)[C@@H]2Cc3ccccc3CN2C(=O)OC(C)(C)C)cc1	2%	13%	-3%	22	23	6%
Cc1ccc(NC(=O)CCCc2ccccc2)nc1	-5%	1%	-1%	89*	44*	-7%
CCc1[nH]c(=S)c(C#N)c2c1CCCC2	16µM*	17%	26%	-13	-5	5%
C/C(=N\NC(=S)NCc1ccccc1)c1ccccc1F	-5%	14%	23%	46*	23	/
SMILES	TbPYK inhibitor	LmPK inhibitor	SARS PLpro yeast	Shiga toxin inh	Cycloheximide cs	NS1 function inh
O=C(O)Cn1nc(-c2ccccc2)cc1-c1ccccc1	-4%	-5%	-1%	9	12	1%
CCc1ccc(C(=O)c2cn(CC(=O)NCCc3ccccc3)c3nc(C)ccc3c2=O)cc1	5%	/	/	/	/	/
COc1ccc2nc(NC(=S)NC(=O)c3ccco3)sc2c1	1%	-3%	-2%	127*	34*	/
O=[N+]([O-])c1ccc2nc(-c3ccc(OC(F)F)cc3)cn2c1	-5%	-4%	0%	73*	45*	/
CCCCCCCCNCCS(=O)(=O)NCc1ccc(OC)cc1	0%	/	/	/	/	/
O=c1c2ccccc2c(-c2ccc(Cl)cc2)nn1-c1ccccc1	-1%	3%	-7%	-9	-1	6%
